Screening results deposited in PubChem BioAssay by National Center for Advancing Translational Sciences (NCATS).
A selection: hits, their analogues and other compounds. The true share with any hit is near 7.6%.
RORgamma inh: ROR gamma (mouse) transcription inhibition. hit rate 5.4% among 310,000. Potency, µM (series often up to 53.6 µM), for the others: at the top dose activity change, negative = inhibition, usual class: inhibitors. Drosophila S2 Gal4-RORgamma UAS-luciferase reporter, 20 h; note: potency is the fitted concentration of half-maximal effect; % is set by controls: 0 for no effect and ±100 for the full control effect; nearly all actives have a fitted effect of over 60% in size
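ROR gamma transcriptional activity was tracked as Gal4-UAS luciferase output in stably transfected Drosophila Schneider cells, with compound added 1 hr before 700 uM copper sulfate induction and a 20 hr ambient-temperature incubation.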
ELG1 DNA repair: ELG1-dependent DNA repair inhibition; HEK293T ELG1-luciferase reporter, luminescence, 16 h; DNA damage induced by 5-fluorouridine; Potency, µM (top dose mostly 46.1 µM), without a hit: at the top dose activity change, negative = inhibition, usual class: inhibitors; hit rate 2.3% among 330,000; note: potency is the fitted concentration of half-maximal effect; % is set by controls: 0 for no effect and ±100 for the full control effect; nearly all actives have a fitted effect of over 55% in size
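In this reporter screen, reduction of luminescence relative to DMSO vehicle indicated activity. Compounds and 5-fluorouridine were added together to 2,000 cells per well, incubated for 16 hr at 37 °C, then developed with ONE-Glo.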
Giardia killer: Giardia lamblia killing; Giardia lamblia trophozoite viability; activity change, % at 7.66 µM, hits read low; hit rate 0.15% among 340,000; in the data active = activity change below about -80%; inconclusive = between about -30% and that limit;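 note: parasites exposed to compound for two days anaerobically before the ATP read; % is set by controls: 0 for no effect and ±100 for the full control effect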
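ATP-content bioluminescence gauges trophozoite survival. Cells (100/well) receive compound and incubate anaerobically for 48 hrs at 37 deg C; detection reagent follows for 15-30 min at room temperature.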
BRCA1 expr act: activators of BRCA1 expression; MCF7-BRCA1-FFLuc reporter, luminescence, 48 h; response scale: scaled: vehicle 0%, 10 µM genistein 100%; Potency, µM (highest dose often 46.1 µM), inactives show top-dose activation, actives largely listed as activators; hit rate 1.1% among 380,000; note: potency is the fitted concentration of half-maximal effect; nearly all actives have a fitted effect of over 80% in size
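Luminescence from a BRCA1-driven firefly luciferase in MCF7 cells was the read-out, taken 15 min after substrate addition following 48 h compound exposure at 37 °C. Data were normalized to a 10 microM genistein control and DMSO vehicle.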
VP16 counter: inhibits Gal4-VP16 luciferase reporter, ROR gamma counter-screen; hit rate 3.5% among 310,000; Drosophila S2 Gal4-VP16 UAS-luciferase, luminescence, 20 h; Potency, µM (series often up to 53.6 µM), for inactives: at the highest dose activity, negative = inhibition, usual class: inhibitors;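 note: Gal4-VP16 expression switched on by copper sulfate through the metallothionein promoter; potency is the fitted concentration of half-maximal effect; % is set by controls: 0 for no effect and ±100 for the full control effect; nearly all actives have a fitted effect of over 50% in size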
p53 reactivation: restores transcriptional activity of mutant p53 | H1299 p53-A138V BP100-luciferase reporter, luminescence, 24 h | Potency, µM (titrated, usually from 92.2 µM), for the others: at the top dose activity change, positive = activation, hits mostly activators | hit rate 0.063% among 320,000; note: potency is the fitted concentration of half-maximal effect; % of control where 0% means no effect; nearly all actives have a fitted effect of over 45% in size
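p53-null H1299 cells stably carrying temperature-sensitive p53-A138V and a BP100-luciferase reporter were pinned with compounds (4-point, 1:5 series) and held 24 hrs at 37 deg C. Luminescence was read 10 min after detection reagent.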
ELG1 FLuc counter: luciferase inhibition in cell-free luciferin readout for ELG1 hits; hit rate 3% among 350; Potency, µM (series often up to 46.1 µM), for the others: at the top dose activity change, negative = inhibition, usual class: inhibitors; shares compounds with ELG1 DNA repair; cell-free firefly luciferase luminescence counter-screen, ViewLux; note: potency is the fitted concentration of half-maximal effect; % is set by controls: 0 for no effect and ±100 for the full control effect
ELG1-Luc inh: confirmation of human ELG1-dependent DNA repair inhibitors; shares compounds with ELG1 DNA repair; HEK293T ELG1-luciferase levels, luminescence; cells co-treated with 5-fluorouridine; Potency, µM (series often up to 46.1 µM), without a hit: top-dose activity change, negative = inhibition, hits mostly inhibitors; hit rate 68% among 670; AID 624248; note: potency is the fitted concentration of half-maximal effect; % is set by controls: 0 for no effect and ±100 for the full control effect; nearly all actives have a fitted effect of over 55% in size
Target sequence (Q96QE3 whole entry, looked up): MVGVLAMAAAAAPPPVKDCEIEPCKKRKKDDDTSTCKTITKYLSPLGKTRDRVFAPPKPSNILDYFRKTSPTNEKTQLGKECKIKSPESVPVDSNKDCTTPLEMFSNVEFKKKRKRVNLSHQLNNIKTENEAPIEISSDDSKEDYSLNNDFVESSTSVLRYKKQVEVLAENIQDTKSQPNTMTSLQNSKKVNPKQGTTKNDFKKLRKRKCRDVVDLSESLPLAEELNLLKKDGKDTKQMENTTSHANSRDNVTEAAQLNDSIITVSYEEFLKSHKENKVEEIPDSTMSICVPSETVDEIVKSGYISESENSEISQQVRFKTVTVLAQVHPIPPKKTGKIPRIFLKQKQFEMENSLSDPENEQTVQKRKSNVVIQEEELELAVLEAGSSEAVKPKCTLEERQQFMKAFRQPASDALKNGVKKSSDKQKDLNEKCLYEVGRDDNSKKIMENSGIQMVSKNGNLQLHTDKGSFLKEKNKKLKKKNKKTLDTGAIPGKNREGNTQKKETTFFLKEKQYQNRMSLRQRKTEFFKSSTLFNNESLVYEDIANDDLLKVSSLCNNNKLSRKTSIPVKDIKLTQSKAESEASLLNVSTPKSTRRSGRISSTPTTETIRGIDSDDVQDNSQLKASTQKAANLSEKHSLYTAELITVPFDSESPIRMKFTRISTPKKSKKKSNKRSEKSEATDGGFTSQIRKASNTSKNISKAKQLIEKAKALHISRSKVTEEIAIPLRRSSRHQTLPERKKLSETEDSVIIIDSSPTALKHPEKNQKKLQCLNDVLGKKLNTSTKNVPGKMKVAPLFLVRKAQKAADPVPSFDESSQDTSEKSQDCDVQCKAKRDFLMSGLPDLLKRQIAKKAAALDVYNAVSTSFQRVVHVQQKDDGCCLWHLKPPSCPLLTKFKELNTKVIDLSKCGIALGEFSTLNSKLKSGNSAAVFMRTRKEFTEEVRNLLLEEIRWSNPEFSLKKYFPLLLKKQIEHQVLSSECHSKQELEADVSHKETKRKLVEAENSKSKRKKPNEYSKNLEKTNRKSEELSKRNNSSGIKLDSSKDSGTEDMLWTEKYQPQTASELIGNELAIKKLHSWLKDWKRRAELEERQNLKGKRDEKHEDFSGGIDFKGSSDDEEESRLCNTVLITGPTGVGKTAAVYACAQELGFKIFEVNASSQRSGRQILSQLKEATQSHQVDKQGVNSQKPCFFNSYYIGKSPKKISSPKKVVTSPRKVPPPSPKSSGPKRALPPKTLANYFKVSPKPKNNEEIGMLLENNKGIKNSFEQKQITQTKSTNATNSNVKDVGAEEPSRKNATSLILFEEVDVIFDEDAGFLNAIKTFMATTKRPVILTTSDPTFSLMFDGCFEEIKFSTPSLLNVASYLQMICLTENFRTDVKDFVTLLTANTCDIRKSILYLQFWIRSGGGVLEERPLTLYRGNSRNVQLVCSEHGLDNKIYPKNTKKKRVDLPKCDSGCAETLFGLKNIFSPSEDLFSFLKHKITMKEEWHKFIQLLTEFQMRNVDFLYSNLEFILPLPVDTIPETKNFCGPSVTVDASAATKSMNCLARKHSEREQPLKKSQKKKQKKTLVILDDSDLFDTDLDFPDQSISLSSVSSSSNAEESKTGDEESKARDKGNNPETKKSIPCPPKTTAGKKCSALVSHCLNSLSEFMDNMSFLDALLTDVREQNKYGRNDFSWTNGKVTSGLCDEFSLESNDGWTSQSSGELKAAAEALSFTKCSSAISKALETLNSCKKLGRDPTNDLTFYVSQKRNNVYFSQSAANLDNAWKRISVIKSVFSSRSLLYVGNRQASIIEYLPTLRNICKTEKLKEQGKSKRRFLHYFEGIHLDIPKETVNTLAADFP
ELG1 MMS Luc: inhibits ELG1-dependent repair under MMS stimulation in HEK293T cells; hit rate 53% among 670; shares compounds with ELG1 DNA repair; Potency, µM (doses to about 46.1 µM), for inactives: at the top dose activity change, negative = inhibition, actives largely listed as inhibitors; HEK293T luciferase-tagged ELG1 level, MMS stimulated; note: potency is the fitted concentration of half-maximal effect; % is set by controls: 0 for no effect and ±100 for the full control effect; nearly all actives have a fitted effect of over 60% in size
ELG1 5-FU: confirmation of ELG1 repair inhibitors: viability with 5FU | shares compounds with ELG1 DNA repair | cell viability with 5-FU, ELG1-dependent repair | Potency, µM (doses to about 46.1 µM), for inactives: top-dose activity change, negative = viability loss, most hits filed as cytotoxic | 670 tested, under 10 active;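 note: ELG1-luc HEK293T cells cotreated with 5-fluorouridine at 10 µM final; potency is the fitted concentration of half-maximal effect; viability measured 16 h after compound addition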
ELG1 MMS cell: confirmation of ELG1 repair inhibitors: viability with MMS | shares compounds with ELG1 DNA repair | Potency, µM (titrated, usually from 46.1 µM), inactives show at the highest dose activity change, negative = viability loss, usual class: cytotoxic | hit rate 33% among 670 | Cell viability with MMS, ELG1-dependent DNA repair | AID 624251;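 note: ELG1-luc HEK293T cells co-treated with 10 µM MMS; potency is the fitted concentration of half-maximal effect; viability read 16 h after compound addition; % is set by controls: 0 for no effect and ±100 for the full control effect; nearly all actives have a fitted effect of over 60% in size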
ELG1 unstim viab: unstimulated viability counter-screen for ELG1 repair hits. shares compounds with ELG1 DNA repair. cell viability counter-screen, unstimulated, luminescence. Potency, µM (top dose mostly 45.9 µM), inactives show at the highest dose activity change, negative = loss of viability, usual class: cytotoxic. hit rate 8% among 900;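 note: potency is the fitted concentration of half-maximal effect; compound exposure lasted 16 hours before reading; % is set by controls: 0 for no effect and ±100 for the full control effect; nearly all actives have a fitted effect of over 55% in size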
FLuc biochem: firefly luciferase inhibition counter-screen. hit rate 10% among 350. Potency, µM (top dose mostly 57.5 µM), without a hit: at the highest dose activity, negative = inhibition, hits mostly inhibitors. shares compounds with ELG1 DNA repair. purified firefly luciferase, luminescence counter-screen; note: potency is the fitted concentration of half-maximal effect; % is set by controls: 0 for no effect and ±100 for the full control effect
* hit, by the source's call; ? = inconclusive; nt = no result given; ! = not confirmed by another sample; [ ] = another dose, or the depositor's remark. Unless noted, calls come from the whole dose curve; as a rule, active = well fitted curve in the direction sought with a large enough effect; inconclusive = small, poorly fitted or top-dose-only effect, or another doubt; inactive = no such curve, though single readings can be large; an effect the other way counts as inactive or inconclusive.

SMILES | RORgamma inh | ELG1 DNA repair | Giardia killer | BRCA1 expr act | VP16 counter | p53 reactivation | others
COP(=O)(OC)c1nc(-c2cccc3ccccc23)oc1N1CCCCC1 | -12.2% | ? | 1.6 | -19.6% | -8.7% | -2.3%
Oc1ccc(Cl)c(Cl)c1Cl | ? | 12.3% | -11.4 | 0.3% | -13.3% | -0.6%
COc1ccccc1NS(=O)(=O)c1cc(NC(=O)c2ccc(Cl)nc2)ccc1N1CCCC1 | nt | 16.4µM* | 0.0 | -66.6% | nt | -0.4%
CC1(C)Cc2c(c(N3CCOCC3)nc3sc4c(NCc5ccccc5)nnnc4c23)CS1 | 4.3% | 13µM* | -8.6 | -43.1% | -29.5% | -4.8% | ELG1 FLuc counter=4.0%;ELG1-Luc inh=2.5µM*;ELG1 MMS Luc=15.0%;ELG1 5-FU=?;ELG1 MMS cell=-1.6%;ELG1 unstim viab=-12.7%;FLuc biochem=-14.2%
CCC1COC(Cn2cncn2)(c2ccc(Cl)cc2Cl)O1 (stereo unspecified) | -26.8% | nt | nt | nt | 0.1% | nt
CCCSc1ccc2nc(NC(=O)OC)[nH]c2c1 | -22.5% | ? | ? | 5.0% | -14.0% | 19.0% | ELG1 unstim viab=-2.6%
CN1CC2=CC(O)CC3Oc4c(O)ccc(c4[C@]23C)C1 (stereo partly specified) | nt | nt | 11.2 | 6.7% | nt | nt
COc1ccc(C(=O)N/N=C/C23CC[C@@H](O)CC2(O)CC[C@@H]2[C@@H]3CCC3(C)C(C4=CC(=O)OC4)CCC23O)cc1 (stereo partly specified) | 2.2% | ? | 21.0 | -14.2% | 4.1% | 1.5%
c1ccc2c(c1)OC[C@@H](C1=NCCN1)O2 | 22.4µM*! | nt | nt | nt | 1.7% | nt
CC(=O)[C@H]1CC[C@H]2C3CC[C@H]4C[C@H](O)CC[C@]4(C)C3CC[C@]12C (stereo partly specified) | -11.9% | nt | nt | nt | 3.2% | nt
C=C(C)Cn1c(-c2cccs2)n[nH]c1=S | 12.6µM* | 10.9% | 29.7 | -18.3% | 14.1µM* | 1.3%
S=C=Nc1cccc2ccccc12 | 6.31µM* | nt | nt | nt | 12.6µM* | nt
CC[C@@]1(O)C(=O)OCc2c1cc1n(c2=O)Cc2cc3c(O)cccc3nc2-1 | 0.355µM* | nt | nt | nt | ? | nt
O=c1c2cc(N3CCOCC3)ccc2[nH]c(=S)n1Cc1ccc(Cl)cc1 | 8.91µM* | ? | 11.5 | 11.2µM* | 0.562µM* | 17.3%
CC(C)OCCCNC(=O)c1c(N)n(CC2CCCO2)c2nc3ccccc3nc12 (stereo unspecified) | 13.0% | 9.2µM* | 7.9 | -44.5% | -8.4% | -13.6%
CCN(CC)c1ccc(/C=C/[N+](=O)[O-])cc1 | 8.91µM* | ? | -14.7 | -14.5% | -73.3% | -9.7%
C[C@H]1CCCC(=O)CCC/C=C/c2cc(O)cc(O)c2C(=O)O1 | -9.5% | 20.6µM* | 10.7 | -31.1% | ? | -12.0%
CCOC(=O)c1c(C)[nH]c(C(=O)C(C)N2CCCC2)c1C (stereo unspecified) | -8.8% | -15.6% | 15.3 | -18.8% | 1.4% | 2.0%
Cc1c(C(=O)N2CCC(Cc3ccccc3)CC2)sc2ncnc(N3CCC(C)CC3)c12 | 17.0% | 0.1% | -4.8 | 0.4% | -3.4% | -1.3% | ELG1 FLuc counter=2.2%;ELG1-Luc inh=15.8µM*;ELG1 MMS Luc=?;ELG1 5-FU=9.7%;ELG1 MMS cell=-12.1%;ELG1 unstim viab=-3.5%;FLuc biochem=2.1%
CCCOc1ccc(C(=O)NC(=S)N2C[C@H]3C[C@H](C2)c2cccc(=O)n2C3)cc1 | 8.91µM* | ? | -20.7 | 12.0% | ? | nt
CCOCCCn1c(N)c(C(=O)Nc2sc3c(c2C(=O)OC)CCCC3)c2nc3ccccc3nc21 | ? | ? | 12.1 | -0.2% | 11.2µM* | -6.3%
COCCCNC(=S)NNC(=O)c1ccc(C(C)(C)C)cc1 | -42.3% | ? | -20.9 | -10.7% | -20.2% | -2.5%
COc1ccc(N2C(=O)CC(N3CCC(n4c(=O)[nH]c5ccccc54)CC3)C2=O)cc1 (stereo unspecified) | 9.2% | 0.4% | 11.4 | 7.5% | -0.1% | -2.0%
Cc1ccc(NC(=O)CSc2nnc([C@@H](N)Cc3c[nH]c4ccccc34)o2)c(C)c1 | 19.5% | ? | 2.6 | 4.0% | -4.6% | -7.0%
O=C(NN=Cc1ccc(N(CCCl)CCCl)cc1Cl)c1cccnc1 | nt | nt | 1.4 | -79.4% | nt | nt
CC(=O)OC(C)(C)/C=C/C(=O)C(C)(O)C1C(O)CC2(C)C3CC=C4C(CC(O)C(=O)C4(C)C)C3(C)C(=O)CC12C (stereo unspecified) | nt | nt | 3.7 | ? | nt | nt
CN[C@@H](C)[C@H]1CC[C@@H](N)[C@@H](O[C@@H]2[C@@H](O)[C@@H](O[C@H]3OC[C@@](C)(O)[C@@H](NC)[C@@H]3O)[C@H](N)C[C@@H]2N)O1 (tested in a mixture with another compound) | -0.4%[2.98 µM] | nt | nt | nt | -3.6%[17 µM] | nt
CCSc1cc(C2C(C#N)=C(N)Oc3n[nH]c(C)c32)c(C)o1 (stereo unspecified) | 11.2µM* | ? | 8.5 | -23.7% | ? | -41.8%
